According to the supplement of paper PMC10338343:
± gives the standard deviation.

Assays:
[1] = test system: MILI (PIWIL2) piRISC loaded with piRNA #1 (26 nt); test: pre-steady-state target cleavage rate (min^-1); guide: piRNA #1 5'p-UGAGGUAGUAGGUUGUAUAGUAUCCA; higher = faster piRNA-guided slicing of the target; conditions: auxiliary factor: 500 nM mouse GTSF1;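 further: 1 nM active piRISC with 0.1 nM target library at 33 °C single turnover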
Procedure, shortened: (§1)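 In HEPES–potassium acetate buffer at 33 °C, […] transcribed, DNA-blocked target RNA library was mixed with 1 nM active affinity-purified piRISC carrying one synthetic guide, with or without 500 nM GTSF1 partner protein, for 0–8 or 0–960 min. Uncleaved targets were sequenced and normalised to depth and to weakly complementary targets; three trials were pooled and k3 was capped at 0.0001 min^-1. The pre-steady-state cleavage rate followed from a burst-and-steady-state fit.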

[2] = test system: EfPiwi piRISC loaded with piRNA #1 (26 nt); test: pre-steady-state target cleavage rate (min^-1); auxiliary factor: 500 nM Ephydatia muelleri Gtsf1; guide: piRNA #1 5'p-UGAGGUAGUAGGUUGUAUAGUAUCCA; MIWI and MILI are mouse PIWI proteins and EfPiwi is from a freshwater sponge; tags in brackets are library labels; higher = faster piRNA-guided slicing of the target
Procedure, shortened: as §1

Sequence	pre-steady-state target cleavage rate [1]	pre-steady-state target cleavage rate [2]
GGAGACGAAACUAUACAACCUACUACCUCA	0.172 ± 0.022	0.0619 ± 0.022
GGAGAGCAUACUAUACAACCUACUAGCUCA	0.0696 ± 0.016	0.00355 ± 0.0022
GGAGAGAAUACUAUACAACCUACUACCUCA	0.177 ± 0.01	0.0106 ± 0.0053
GGAGAGGAUACUAUACAACCUACUACGUCA	0.058 ± 0.0086	0.00636 ± 0.0029
GGAGACGAUACUAUACAACCUACUACCCA	0.107 ± 0.024	0.00543 ± 0.0019
GGAGACCUUACUAUACAACCUACUACCGCA	0.19 ± 0.022	0.00343 ± 0.0026
GGAGUGCAUACAAUACAACCUACUACCUCA	0.186 ± 0.013	0.0102 ± 0.0044
GGAGACCUAUCUUAUACAACCUACUACCUCA	0.145 ± 0.031	0.0118 ± 0.0052
GGAGUGGAUACUAUACAUCCUACUACCUGA	0.0983 ± 0.018	0.00497 ± 0.0018
GGAGAGGAUACUAUACAACCUACUGACCUCA	0.077 ± 0.013	0.00473 ± 0.002
GGAGACCAUACUAUCACAACCUACUACCUCA	0.136 ± 0.019	0.0399 ± 0.014
GGAGACCUUUGAAUACAACCUACUACCUCA	0.00751 ± 0.0038	0.00525 ± 0.0038
GGAGUGGAUACUAUACAUCCUAGUACCUCA	0.103 ± 0.019	0.00411 ± 0.0015
GGAGAGGAUACUAUAACAACCUACUACCUCA	0.161 ± 0.012	0.0661 ± 0.025
GGAGACCAUACUAUACAACCUACUACUCUCA	0.331 ± 0.028	0.00773 ± 0.0036
GGAGACCAUACUAUACAACCUACUAUCUCA	0.136 ± 0.013	0.00899 ± 0.0033
GGAGACGUUACUAUACAACCUAGUACCUCA	0.0428 ± 0.0087	0.00427 ± 0.0015
GGAGACCAUACUAUACAACCUACUACCUCG [g2:g23:cont:t1G]	0.195 ± 0.017	0.0177 ± 0.0074
GGAGACCUUACUAUACAACCUAGUUCCUCA	0.0143 ± 0.0048	0.00334 ± 0.0033
GGAGACGAUACUUUACAACGUACUACCUCA	0.0294 ± 0.0045	0.00234 ± 0.0017

Sequence	pre-steady-state target cleavage rate [1]	pre-steady-state target cleavage rate [2]
GGAGAGGAAUACUAUACAACCUACUACCUCA	0.172 ± 0.0098	0.0974 ± 0.034
GGAGUCGGAUACUAUACAACCUACUACCUCA	0.187 ± 0.015	0.0621 ± 0.024
GGAGACCAUAGUAUACAACCUACUAGCUCA	0.0143 ± 0.0053	0.00326 ± 0.0032
GGAGACCUAAAUAUACAACCUACUACCUCA	0.0318 ± 0.0077	0.0102 ± 0.0046
GGAGACCUAUCUAUACAACCUACUACCAGA	0.104 ± 0.016	0.00327 ± 0.0026
GGAGACGAUACUAUCCAACCUACUACCUCA	0.175 ± 0.016	0.00717 ± 0.0028
GGAGACCUAACUAAUACAACCUACUACCUCA	0.103 ± 0.025	0.0103 ± 0.0044
GGAGACCUAUCUAUACAACCUCCUACCUCA	0.0185 ± 0.0046	0.00509 ± 0.0028
GGAGAGGAUACUAUACAACCUACUAGCCUCA	0.123 ± 0.02	0.00421 ± 0.0018
GGAGUCGAUACUAUUCAACCUACUACCUCA	0.192 ± 0.012	0.00506 ± 0.0029
GGAGACGAUACUAUACAUCCUUCUACCUCA	0.0277 ± 0.0037	0.00356 ± 0.0021
GGAGACCAUACUAUACAAGCUAGUACCUCA	0.0775 ± 0.016	0.0032 ± 0.0027
GGAGACCAUACUCUACAACCUACUACCUCA	0.161 ± 0.018	0.00922 ± 0.0037
GGAGAGCAUACUAUACAACCUAGUACCUCA	0.0618 ± 0.013	0.00276 ± 0.0014
GGAGUGGACACUAUACAACCUACUACCUCA	0.241 ± 0.025	0.115 ± 0.041
GGAGACCUUACUAUACCAACCUACUACCUCA	0.00685 ± 0.0036	0.00457 ± 0.0029
GGAGACCUAUCUAUACAACCUACUACUUCA	0.0866 ± 0.0097	0.0119 ± 0.0067
GGAGUGGUUACUAUACAACCUACAACCUCA	0.0861 ± 0.0095	0.00227 ± 0.0015
GGAGUGGAUACUAUACAACCUACUACUCA	0.0385 ± 0.0084	0.00563 ± 0.0029
GGAGACCAAACUAUACUACCUACUACCUCA	0.119 ± 0.022	0.00362 ± 0.0032

Sequence	pre-steady-state target cleavage rate [1]	pre-steady-state target cleavage rate [2]
GGAGUGGAUUCUAUACAUCCUACUACCUCA	0.299 ± 0.013	0.00479 ± 0.0026
GGAGACCUAUCUAUACAACAUACUACCUCA	0.0382 ± 0.0074	0.00529 ± 0.0038
GGAGUGGAUACUAUACAACCUACUACCUCU [g2:g26:cont:t1U]	0.231 ± 0.019	1.05 ± 0.27
GGAGACCUAUGAUAACAACCUACUACCUACA	0.0036 ± 0.0024	< 0.0001
GGAGACCUUACUAUACAACCUACUACCUGCA	0.167 ± 0.019	0.00419 ± 0.0031
GGAGACCUAUGUCAUACAACCUACUACCUCA	0.0265 ± 0.008	0.00679 ± 0.0034
GGAGAGGAUACUAUACAACCUACUGCCUCA	0.126 ± 0.014	0.00919 ± 0.0038
GGAGAGGUUUCUAUACAACCUACUACCUCA	0.14 ± 0.013	0.00427 ± 0.004
GGAGACCUAAACUAUACAACCUACUACCUCA	0.148 ± 0.018	0.00974 ± 0.0047
GGAGACCUAUGUAUACAACCUACUACUCUCA	0.117 ± 0.013	< 0.0001
GGAGACCUUACAAUACAACGUACUACCUCA	0.0135 ± 0.0052	0.00409 ± 0.004
GGAGACCUUACUAUACAACCUACUACACUCA	0.15 ± 0.022	0.0028 ± 0.0026
GGAGUGGAUACUAUACAACCUACUACCCUCA	0.104 ± 0.013	0.00587 ± 0.002
GGAGACCAUACUAUACAACCUACUACCAUCA	0.168 ± 0.027	0.0041 ± 0.0029
GGAGAGGAUACUAUACUACCUACUACCUCA	0.173 ± 0.011	0.00925 ± 0.0043
GGAGACGAUACUAUACAACCUACUACCUCA [g2:g24:cont:t1A]	0.21 ± 0.018	0.0773 ± 0.024
GGAGACCUUACCUAUACAACCUACUACCUCA	0.0629 ± 0.016	0.0117 ± 0.0057
GGAGACGAUACCUAUACAACCUACUACCUCA	0.104 ± 0.025	0.0601 ± 0.023
GGAGUGGAUACUAAACAACCUACUACCUGA	0.0827 ± 0.012	0.00228 ± 0.0017
